High-throughput results: PubChem BioAssay, National Center for Advancing Translational Sciences (NCATS)
DT40 TDP1 CPT = qHTS for Inhibitors of human tyrosyl-DNA phosphodiesterase 1 (TDP1): qHTS in cells in presence of CPT | chicken DT40 Tdp1-/-;hTDP1 cells + 20 nM CPT, ATP luminescence, 48 h | Potency, µM (titrated, usually from 46.2 µM), for the others: at the highest dose activity change, negative = growth inhibition, hits mostly inhibitors | hit rate 12% among 420,000 | AID 686979, 2013; further: nearly all actives have a fitted effect of over 55% in size
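Cell growth measured by CellTiter-Glo luminescence after a minimum 48 h, 37 C compound exposure with 20 nM CPT in Tdp1-knockout DT40 cells stably expressing hTDP1, seeded 400/well; qHTS titration format.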
HT1080 IDH1KD tx = qHTS for induction of synthetic lethality in tumor cells producing 2HG: qHTS for the HT-1080-IDH1KD cell line. HT-1080 IDH1 knockdown viability, ATP luminescence, 48 h. Potency, µM (top dose mostly 46.1 µM), for inactives: top-dose activity, negative = toxicity, usual class: cytotoxic. hit rate 2% among 360,000. AID 686971, 2013;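 further: 0% = DMSO wells and -100% = cell-free medium wells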
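HT-1080-IDH1KD cells (IDH1 knocked down), 750/well in RPMI with 5% FBS, treated with compound 48 h at 37 degrees C. Viability by CellTiter-Glo luminescence, normalised to DMSO and no-cell wells; concentration-response curves classed.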
KB-3-1 cytotox = qHTS assay for MDR1-selective chemotherapeutics: Primary screen using the parental adenocarcinoma cell KB-3-1; hit rate 1.4% among 400,000; Potency, µM (doses to about 46.1 µM), usual class: cytotoxic; KB-3-1 viability, CellTiter-Glo ATP luminescence, 72 h; AID 1347075, 2019; further: nearly all actives have a fitted effect of over 60% in size
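Parental KB-3-1 viability, qHTS format: 72 h compound exposure, 37 °C; CellTiter-Glo; media-only wells and DMSO plates as controls; concentration-effect fits on corrected data.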
TDP1 cell noCPT = qHTS for Inhibitors of human tyrosyl-DNA phosphodiesterase 1 (TDP1): qHTS in cells in absence of CPT | AID 686978, 2013 | hit rate 15% among 420,000 | DT40 Tdp1-/- hTDP1 cells, no CPT, ATP luminescence, 48 h | Potency, µM (highest dose often 46.2 µM), for the others: at the highest dose activity change, negative = growth inhibition, actives largely listed as inhibitors; further: nearly all actives have a fitted effect of over 55% in size
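DT40 Tdp1-/-;hTDP1 cells, no CPT (DMSO vehicle only), 400 cells/well; compounds pin-transferred; ≥48 hr, 37 °C; CellTiter-Glo 30 min RT dark, luminescence read.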
KB-V1 MDR tox = qHTS assay for MDR1-selective chemotherapeutics: Primary screen using the drug-selected MDR subline cells KB-V1. KB-V1 MDR cells viability, CellTiter-Glo, 72 h. Potency, µM (highest dose often 46.1 µM), actives largely listed as cytotoxic. AID 1347076, 2019. hit rate 3.4% among 400,000; further: nearly all actives have a fitted effect of over 60% in size
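KB-V1 MDR subline cells in DMEM (phenol-red free, 10% FBS) exposed to compounds in qHTS concentration series for 72 h at 37 degrees C. Viability read by CellTiter-Glo luminescence; concentration-effect curves fitted after normalization and correction.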
HT1080-NT tox = qHTS for induction of synthetic lethality in tumor cells producing 2HG: qHTS for the HT-1080-NT fibrosarcoma cell line; HT-1080-NT fibrosarcoma viability, CellTiter-Glo ATP luminescence, 48 h; Potency, µM (series often up to 46.1 µM), for inactives: top-dose activity, negative = less viability, actives largely listed as cytotoxic; hit rate 1.6% among 360,000;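 further: NT is the 2HG producing partner of a matched IDH1 knockdown line; 0% = DMSO-treated cells and -100% = media-only wells without cells; nearly all actives have a fitted effect of over 55% in size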
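Luminescent CellTiter-Glo readout after 48 hours of compound exposure at 37 degrees C defined viability of HT-1080-NT cells. Activity was normalized to DMSO wells and cell-free media wells; concentration-response curves were fitted and assigned curve classes.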
Starred values were filed as active, the others as inactive; i = inactive; ? = inconclusive; nt = not tested or not shown; [ ] = another dose, or the depositor's remark. Sampled rows, rich in hits. Any-hit rate of the full collection: about 19%. The call rests on the fitted dose curve; in most records, active means well fitted curve in the direction sought with a large enough effect; inconclusive means small, poorly fitted or top-dose-only effect, or another doubt; inactive means no such curve, though single readings can be large; an effect the other way counts as inactive or inconclusive. Unless noted, on the % scale 0 is the no-effect control and ±100 the full control effect; potency means the concentration at half of the fitted maximal effect.

SMILES | DT40 TDP1 CPT | HT1080 IDH1KD tx | KB-3-1 cytotox | TDP1 cell noCPT | KB-V1 MDR tox | HT1080-NT tox
CC(=O)c1ccc(NC2=C(N3CCOCC3)C(=O)c3ccccc3C2=O)cc1 | 23.1µM* | ? | i | 20.6µM* | 25.9µM* | ?
O=[N+]([O-])c1ccc(C[n+]2cc(-c3ccc(Cl)c(Cl)c3)n3c2CCCCC3)cc1 | ? | -1.6% | i | 5.8µM* | i | -8.6%
CCOC(=O)C1(Cc2cccc(OC)c2)CCN(Cc2ccccc2)CC1 | ? | -16.8% | i | ? | ? | -18.7%
COc1ccc(NC(=O)C2CCC(CNS(=O)(=O)c3ccc(Br)s3)CC2)c(OC)c1 (stereo not drawn) | 18.4µM* | nt | i | ? | ? | nt
CC(=O)c1ccc(NC(=O)c2cc3c(=O)oc4ccc(C)cc4c3s2)cc1 | 8.3% | nt | i | -5.2% | i | nt
Cc1nc2nncn2c(NCc2ccc(F)cc2)c1C | 5.17µM* | nt | ? | 4.11µM* | i | nt
COc1cc2[nH]c(=O)n(CCCCCC(=O)N3CCN(c4ccccc4)CC3)c(=O)c2cc1OC | 20.6µM* | -12.7% | i | 16.4µM* | ? | -5.3%
S=C(Nc1ccc2nsnc2c1)NC1CCCCC1 | ? | 16.7% | i | ? | 16.4µM* | 22.8%
CC12CCC(=O)C=C1CCC1C2C(O)CC2(C)C(c3csc(N)n3)CCC12 (stereo not drawn) | 3.66µM* | ? | i | 3.26µM* | ? | 6.51µM*
N#CC(=C=[N-])c1nc2ccccc2nc1-[n+]1cccc(NC(=O)c2ccccc2)c1 | -25.7% | -1.9% | i | -20.2% | i | 29.4%
COc1ccc(NC(=O)C2Cc3c(-c4ccncc4)ccnc3O2)cc1OC (stereo not drawn) | ? | -9.6% | i | ? | i | 0.3%
COc1cc(/C=C2/CCCC(C(=O)C(F)(F)F)=C2O)ccc1O | 10.6% | 4.4% | i | -18.0% | i | -24.1%
Cc1ccc(Nc2c(-c3ccccc3O)nc3ccc(Br)cn23)cc1 | -16.0% | nt | i | -1.5% | i | nt
Cc1c2ccccc2cc[n+]1C | -6.2% | nt | i | -15.9% | i | nt
S=C1NC2(CCCCC2)Nc2ccccc21 | ? | -2.9% | i | ? | i | -0.3%
CCOc1ccc(OCC(=O)Nc2ccc(N3CCCCC3)cc2)cc1 | -2.3% | -1.1% | nt | -9.9% | nt | -6.5%
CCOc1ccc(NC(=O)C(CC)n2nc(-c3ccc(C)c(C)c3)ccc2=O)cc1 (stereo not drawn) | ? | nt | i | ? | i | nt
CCc1ccccc1SCc1noc(C(=O)NCC2CCCO2)c1C(=O)O (stereo not drawn) | -19.5% | -1.4% | i | -16.8% | i | 28.7%
COc1cccc(C(=O)NCc2nc(-c3ccccc3)no2)c1OC | -29.2% | nt | i | ? | i | nt
COc1ccccc1Cc1nc2ccccc2nc1SCC(=O)N1CCN(c2ccccc2)CC1 | 20.6µM* | nt | i | 23.1µM* | i | nt
CCOC(=O)C1(Cc2cccc(Cl)c2)CCCN(C(=O)c2ccc(COC)s2)C1 (stereo not drawn) | 23.1µM* | -13.7% | i | 20.6µM* | ? | -5.9%
CCOc1ccc(S(=O)(=O)N2CCCC(C(=O)NCc3cccnc3)C2)cc1C (stereo not drawn) | ? | 6.2% | i | 25.9µM* | i | 1.8%
O=C(NC(NC(=S)Nc1ccccc1Cl)C(Cl)(Cl)Cl)c1cccc(Cl)c1 (stereo not drawn) | 4.61µM* | ? | ? | 8.2µM* | 20.6µM* | ?
NC1=NC[C@@H](Cc2ccc(O)cc2)N1CCc1cccc(F)c1 | ? | -4.3% | i | -52.2% | ? | -0.2%
O=C(CSc1nc2c([nH]c3ccccc32)c(=O)n1-c1ccccc1)N1CCCc2ccccc21 | -0.3% | nt | nt | 0.5% | nt | nt
SMILES | DT40 TDP1 CPT | HT1080 IDH1KD tx | KB-3-1 cytotox | TDP1 cell noCPT | KB-V1 MDR tox | HT1080-NT tox
CCOC(=O)C(CC)Sc1nnc(COc2ccc(C)cc2)n1-c1ccccc1 (stereo not drawn) | 20.6µM* | -4.2% | i | ? | i | -18.0%
CC(=O)Nc1ccc(/C=C/C(=O)c2ccc(-n3nncc3-c3ccccc3)cc2)cc1 | 5.62µM* | nt | i | 10µM* | i | nt
CCOC(=O)N/N=C(C)/C=C/c1ccccc1 | 0.366µM* | 12.4% | i | 0.082µM* | i | 1.8%
CCc1nc(NCCc2ccccn2)c2nnn(Cc3ccccc3F)c2n1 | -21.6% | -4.9% | i | ? | i | -0.1%
O=C(Cc1cnn(-c2ccccc2)c1)c1ccc(O)c(O)c1O | 20.6µM* | -3.4% | ? | ? | i | -13.4%
Cc1ccc(S(=O)(=O)NN=C2CCCc3ccccc32)cc1 | 13.9% | 3.6% | i | ? | ? | -0.4%
